# The list is not random: actives were taken first. Their share in the collection is about 7.9%.
# SW480 rereplic – A quantitative high throughput screen for small molecules that induce DNA re-replication in SW480 colon adenocarcinoma cells. SW480 DNA re-replication, Hoechst DNA content imaging, 48 h. Potency, µM (series often up to 46.1 µM), without a hit: at the highest dose re-replication activation, hits mostly activators. 1.8% of 340,000 active; note: % of control where 0% means no effect; nearly all actives have a fitted effect of over 55% in size
#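 DNA re-replication was detected as more nuclei of elevated Hoechst intensity after 48 hr exposure to compound (23 nL pinned per well of 250 cells).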
# HT1080 IDH1KD tx – qHTS for induction of synthetic lethality in tumor cells producing 2HG: qHTS for the HT-1080-IDH1KD cell line. HT-1080 IDH1 knockdown viability, ATP luminescence, 48 h. Potency, µM (titrated, usually from 46.1 µM), inactives show at the top dose activity, negative = toxicity, hits mostly cytotoxic. 2% of 360,000 active. AID 686971, 2013;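 note: 0% = DMSO wells and -100% = cell-free medium wells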
#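 Luminescent ATP read-out (CellTiter-Glo, 10 min at room temperature) after 48 h compound exposure at 37 °C gave viability of IDH1-knockdown HT-1080 cells. Activity was normalised to DMSO and cell-free wells, then fitted as concentration-response curves.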
# HT1080-NT tox – qHTS for induction of synthetic lethality in tumor cells producing 2HG: qHTS for the HT-1080-NT fibrosarcoma cell line. HT-1080-NT fibrosarcoma viability, CellTiter-Glo ATP luminescence, 48 h. Potency, µM (highest dose often 46.1 µM), for inactives: at the top dose activity, negative = less viability, hits mostly cytotoxic. 1.6% of 360,000 active. AID 686970, 2013;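 note: NT is the 2HG producing partner of a matched IDH1 knockdown line; 0% = DMSO-treated cells and -100% = media-only wells without cells; nearly all actives have a fitted effect of over 55% in size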
#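 750 cells/well, RPMI + 5% FBS; 2 h settle, compound pin-transfer, 48 h at 37 degrees C. CellTiter-Glo 10 min RT, luminescence. Normalized to DMSO and media-only wells.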
# MCF10A rerep – A quantitative high throughput screen for small molecules that induce DNA re-replication in MCF 10a normal breast cells | MCF 10A DNA re-replication, Hoechst nuclear intensity, 48 h | Potency, µM (doses to about 46.1 µM), for the others: at the top dose activity, positive = re-replication, usual class: activators | 2.9% of 350,000 active | AID 624296, 2012; note: % of control where 0% means no effect; nearly all actives have a fitted effect of over 50% in size
# KB-V1 MDR tox – qHTS assay for MDR1-selective chemotherapeutics: Primary screen using the drug-selected MDR subline cells KB-V1; Potency, µM (top dose mostly 46.1 µM), most hits filed as cytotoxic; KB-V1 MDR cells viability, CellTiter-Glo, 72 h; 3.4% of 400,000 active; note: % is set by controls: 0 for no effect and ±100 for the full control effect; nearly all actives have a fitted effect of over 60% in size
#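 In this primary screen, KB-V1 cells overexpressing P-gp are incubated with library compounds (lowest to highest concentration) for 72 h at 37 degrees C before a luminescent ATP viability read.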
# KB-3-1 tox – qHTS assay for MDR1-selective chemotherapeutics: Primary screen using the parental adenocarcinoma cell KB-3-1; AID 1347075, 2019; Potency, µM (doses to about 46.1 µM), hits mostly cytotoxic; KB-3-1 viability, CellTiter-Glo ATP luminescence, 72 h; 1.4% of 400,000 active; note: % is set by controls: 0 for no effect and ±100 for the full control effect; nearly all actives have a fitted effect of over 60% in size
#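 Cytotoxicity in the drug-sensitive parental line KB-3-1 was scored as loss of CellTiter-Glo luminescence following 72 h incubation with compound. Values come from curve fitting of normalized concentration-response data.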
# The depositor's hits bear a star; i = inactive; ? = inconclusive; . = no result given; [ ] = remark or other dose. Calls come from the whole dose curve; as a rule, active = well fitted curve in the direction sought with a large enough effect; inconclusive = small, poorly fitted or top-dose-only effect, or another doubt; inactive = no such curve, though single readings can be large; an effect the other way counts as inactive or inconclusive. Potency is the fitted concentration of half-maximal effect.
SMILES,SW480 rereplic,HT1080 IDH1KD tx,HT1080-NT tox,MCF10A rerep,KB-V1 MDR tox,KB-3-1 tox
Cc1nc(S/C(=C\c2ccc(-c3ccc(C(=O)O)c(Cl)c3)o2)C(=O)O)n[nH]1,5%,0%,0%,-1%,i,i
CCN(CC)C(=O)CSc1nc2ccccc2c(=O)n1OC(C)C,-3%,10%,2%,-1%,2.6µM*,i
COc1ccc(-c2cc(C(=O)Nc3ccccc3N3CCOCC3)c3ccccc3n2)cc1OC,?,?,-10%,16µM*,?,?
C/C(=N\Nc1nc(N2CCOCC2)nc(N2CCOCC2)n1)c1cccs1,15%,5%,-8%,12%,i,i
CC1(Br)C(Sc2ccccc2[N+](=O)[O-])=Nc2ccccc21 (configuration not stated),.,?,6.5µM*,.,?,?
Cc1ccc(C(C(=O)NCc2ccccc2)N(Cc2cccs2)C(=O)c2ccc3c(c2)OCCO3)cc1 (configuration not stated),?,?,?,11%,i,?
CCOc1ccc(C(=O)C2CCN(CC(=O)Nc3ccccc3N3CCOCC3)CC2)cc1,?,?,?,7.3µM*,?,i
Cc1ccccc1C(=O)N1CCN(c2ccc(NC(=S)NC(=O)c3cccs3)cc2)CC1,?,-10%,?,28%,i,?
c1ccc(CNc2nc3ccccc3[nH]2)cc1,?,-2%[9.24 µM],?,?,i,i
CN(C(=O)CCl)C1CCCc2ccccc21 (configuration not stated),2.3µM*,?,?,?,?,5.8µM*
Cc1ccc2sc(N(CCCN(C)C)C(=O)c3ccc(S(=O)(=O)N4CCc5ccccc5C4)cc3)nc2c1C,3.7µM*,?,21µM*,?,i,i
Cc1nn(Cc2ccc(Cl)cc2)c(C)c1NC(=O)c1cc(-c2ccc3c(c2)OCO3)on1,?,.,.,4.6µM*,i,4.1µM*
COc1cccc(C(O)c2nc(-c3cc(F)cc(F)c3)cs2)c1 (configuration not stated),.,-1%,0%,.,i,i
c1csc(Cn2c(-c3cccs3)nc3ccccc32)c1,11%,-11%,1%,26%,21µM*,?
CCOC(=O)N1CCN(S(=O)(=O)c2ccc(F)c(C(=O)Nc3cccc(Cl)c3C)c2)CC1,-119%,-18%,-8%,11%,3.3µM*,i
CCn1c(CNC(=O)Cc2ccc(OC)cc2)nnc1SCC(=O)NC1CCCCC1,-2%,-1%,-1%,-1%,i,i
CNC(=O)CC1C(=O)N(c2ccc(Cl)cc2)C(=S)N1NC(=O)c1cccc(F)c1 (configuration not stated),-17%,15%,0%,3%,i,i
O=C(NCC1CCCO1)c1cnc(Cl)c(Cl)c1 (configuration not stated),2%,12%,8%,7%,?,i
O=C(Cn1c(=O)nc(-c2ccccc2)c2ccccc21)NCCCc1ccccc1,.,.,.,.,i,i
COc1cccc(NC(=O)Nc2ccc(C(C)(C)C)cc2)c1,?,?,16µM*,?,i,?

# Compound activity: PubChem, National Center for Advancing Translational Sciences (NCATS)
